Compound activity deposited in PubChem by several laboratories.
LRH-1 inv ag = suppresses constitutive activity of human LRH-1; O00482; HEK293T StAR-luciferase reporter, LRH-1 transfected, 24 h; inhibition, % at 3.6 µM; 360,000 compounds, 0.13% hits; AID 602396;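 active means inhibition above the mean inhibition of all tested compounds plus 3 SD, cut at about 73% in these data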;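 further: 0% = DMSO wells and 100% = reporter-only cells lacking LRH-1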
Gli-Sufu antag = antagonists of Gli-Sufu signaling; Sufu-KO-LIGHT fibroblasts, Gli luciferase reporter luminescence; inhibition, % at 5 µM; 340,000 compounds, 0.74% hits; AID 588413;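 active means inhibition above about 55%, limit read from the data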;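 further: 0% = DMSO-treated cells and 100% = wells with medium but no cells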
NCOA3 inh = human NCOA3 inhibition. Q9Y6Q9. HEK293 GAL4-SRC3 luciferase reporter, luminescence. inhibition, % at 3.6 µM. 360,000 compounds, 0.17% hits. AID 588352;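 active means inhibition above a per-campaign cutoff, the mean of all compounds plus 3 SD, cut at about 60% in these data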;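 further: 0% = DMSO-treated cells and 100% = gossypol-treated cells at 36 µM; higher means less SRC3-driven luciferase light from the GAL4 reporter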
NCOA1 inh = inhibits human SRC1 coactivator. Q15788. HEK293 GAL4-SRC1 luciferase reporter, luminescence. AID 588354. inhibition, % at 3.6 µM. 360,000 compounds, 0.12% hits;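 active means inhibition above the campaign mean plus 3 SD, with each screening campaign given its own cutoff, cut at about 60% in these data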;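 further: 0% = DMSO treated cells and 100% = gossypol at 36 µM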
Target sequence (Q15788 whole entry, looked up, the tested form may be a part): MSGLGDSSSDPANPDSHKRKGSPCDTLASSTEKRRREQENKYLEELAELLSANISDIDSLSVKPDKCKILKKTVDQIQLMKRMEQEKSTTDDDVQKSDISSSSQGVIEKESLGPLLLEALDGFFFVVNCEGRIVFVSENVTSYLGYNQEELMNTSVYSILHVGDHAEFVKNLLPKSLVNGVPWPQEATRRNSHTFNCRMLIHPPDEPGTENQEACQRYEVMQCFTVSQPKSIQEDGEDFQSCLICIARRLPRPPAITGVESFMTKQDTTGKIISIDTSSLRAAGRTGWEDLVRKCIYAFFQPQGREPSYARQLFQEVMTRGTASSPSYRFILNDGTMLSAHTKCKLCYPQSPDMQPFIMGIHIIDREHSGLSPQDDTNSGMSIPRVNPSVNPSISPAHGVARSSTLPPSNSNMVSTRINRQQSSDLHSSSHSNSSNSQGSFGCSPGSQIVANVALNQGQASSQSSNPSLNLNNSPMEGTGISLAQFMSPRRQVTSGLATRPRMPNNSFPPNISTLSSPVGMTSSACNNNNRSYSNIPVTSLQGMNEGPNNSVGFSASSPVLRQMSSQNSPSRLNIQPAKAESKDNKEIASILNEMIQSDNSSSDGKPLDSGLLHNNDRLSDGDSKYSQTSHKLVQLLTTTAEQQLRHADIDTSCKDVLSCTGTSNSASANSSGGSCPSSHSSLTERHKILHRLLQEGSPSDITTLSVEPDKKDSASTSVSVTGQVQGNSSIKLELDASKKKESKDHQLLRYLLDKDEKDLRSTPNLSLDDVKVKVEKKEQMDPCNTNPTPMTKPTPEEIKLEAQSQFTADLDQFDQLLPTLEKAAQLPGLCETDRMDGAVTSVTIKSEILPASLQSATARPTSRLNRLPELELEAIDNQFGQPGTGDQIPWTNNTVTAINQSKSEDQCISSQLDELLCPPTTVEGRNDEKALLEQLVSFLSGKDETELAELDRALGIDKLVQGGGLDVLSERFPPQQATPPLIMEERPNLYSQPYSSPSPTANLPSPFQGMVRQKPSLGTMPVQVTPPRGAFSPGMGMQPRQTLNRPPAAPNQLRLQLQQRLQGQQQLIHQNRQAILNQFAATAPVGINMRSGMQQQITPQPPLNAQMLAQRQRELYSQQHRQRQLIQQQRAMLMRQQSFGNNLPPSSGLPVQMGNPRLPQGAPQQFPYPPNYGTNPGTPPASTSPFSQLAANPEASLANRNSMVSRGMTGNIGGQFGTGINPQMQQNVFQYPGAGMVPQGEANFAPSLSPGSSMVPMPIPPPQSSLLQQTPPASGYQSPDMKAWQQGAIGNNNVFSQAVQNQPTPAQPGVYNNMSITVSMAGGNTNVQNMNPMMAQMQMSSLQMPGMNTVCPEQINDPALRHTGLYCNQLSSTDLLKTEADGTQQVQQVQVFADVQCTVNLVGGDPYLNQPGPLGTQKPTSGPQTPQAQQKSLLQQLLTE
NCOA2 inhibitor = inhibits human steroid receptor coactivator 2; inhibition, % at 9 µM; Q15596; HEK293 GAL4-SRC2 luciferase reporter, luminescence; 370,000 compounds, 0.17% hits;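 active means inhibition above the mean inhibition of all tested compounds plus 3 SD, set per campaign, cut at about 52% in these data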;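 further: 0% = DMSO treated cells and 100% = cells given Gossypol at 36 µM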
Gli antag conf = confirmation of Gli-SUFU pathway antagonists; shares compounds with Gli-Sufu antag; Sufu-KO-LIGHT cells, Gli luciferase reporter, luminescence; inhibition, % at 5 µM; 2,500 compounds, 40% hits;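 active means mean inhibition at 5 µM reaching about 45%, limit read from the data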;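 further: plate controls were DMSO-treated cells for no effect and wells lacking cells for full effect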
SufuKO cytotox = cytotoxic in Gli-SUFU antagonist counter-screen; shares compounds with Gli-Sufu antag; Sufu-KO-LIGHT cells cytotoxicity, ATP luminescence; cytotoxicity, % at 5 µM; 2,500 compounds, 32% hits; AID 651994;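 active means mean cytotoxicity at 5 µM above about 25%, limit read from the data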;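 further: cells exposed to compound overnight for roughly 16 to 18 hours; plate controls were DMSO wells with cells for no effect and medium without cells for full effect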
Wnt3a cs = Wnt3a reporter inhibition counter-screen | inhibition, % at 6.25 µM | Wnt-LIGHT cells, Wnt3a-driven luciferase reporter, luminescence | 2,500 compounds, 20% hits | AID 651995 | shares compounds with Gli-Sufu antag;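 active means mean inhibition above about 25%, limit read from the data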
* = called active by the depositor; . = no result given. This is a sample that favours compounds with a hit; in the whole collection about 0.83% have one here.

SMILES	LRH-1 inv ag	Gli-Sufu antag	NCOA3 inh	NCOA1 inh	NCOA2 inhibitor	Gli antag conf	SufuKO cytotox	Wnt3a cs
Cc1ccc2c(c1)C1CS(=O)(=O)N(CCc3ccccc3)C(=O)N1C2 (stereo not drawn)	.	.	.	.	-1.5	.	.	.
Fc1ccc2[nH]c3c(N4CCc5ccccc5C4)ncnc3c2c1	16.5	77.2*	31.8	19.2	8.1	79.4*	34.3*	9.4
O=C(c1cc(COc2cccc(C(F)(F)F)c2)on1)N1CCC(c2ccncc2)CC1	-0.8	50.5	9.0	-19.8	6.9	61.5*	37.4*	-77.2
CCn1c(SCC(=O)c2ccc(-c3ccccc3)cc2)nnc1-c1ccccc1OC	.	.	.	.	2.4	.	.	.
CCCn1c(C)cc(C(=O)COc2ccc(C)nc2[N+](=O)[O-])c1C	16.8	20.6	36.4	15.5	30.8	.	.	.
COc1ccccc1CNS(=O)(=O)c1ccc(-c2cnc(C3CC3)o2)cc1	25.2	36.0	3.6	-13.2	11.0	.	.	.
CC(C)C(C#CC1CC1)N(Cc1ccc2c(c1)OCO2)C(N)=NC(=O)/C=C/c1ccccc1 (stereo not drawn)	.	.	.	.	8.6	.	.	.
O=C(c1cc(COc2cccc(C(F)(F)F)c2)on1)N1CCC(c2ccccc2)CC1	-1.6	6.1	0.5	-29.8	-5.5	.	.	.
Cc1ccc(N2CC(C(=O)Nc3nc4ccc(S(C)(=O)=O)cc4s3)CC2=O)cc1C (stereo not drawn)	41.6	50.8	4.5	-2.2	6.4	18.6	13.4	-43.1
O=C(O)C1CC(=O)N(CCc2ccccc2)C1 (stereo not drawn)	-0.5	0.1	-17.6	0.5	-6.9	.	.	.
CC(=Cc1ccccc1)C=C1SC(=S)N(CCCC(=O)Nc2ccc(C(=O)O)cc2)C1=O	-11.7	.	-54.6	-76.8	-0.8	.	.	.
CCCCN(CCCC)C(=O)CN(C)S(=O)(=O)c1ccc2c(c1)n(C)c(=O)c(=O)n2C	-7.5	2.7	-0.4	-4.9	-10.7	.	.	.
O=C(O)[C@H]1CCC(=O)N1Cc1ccco1	10.8	2.8	12.6	-0.7	15.3	.	.	.
COC(=O)[C@]1(C#N)CC(=O)N(Cc2ccc(Cl)cc2)[C@@H]1c1ccccc1	.	.	.	.	6.0	.	.	.
COC(=O)[C@]12C[C@H](CC(=O)N3CCCCC3)C(=O)N(Cc3cccc4ccccc34)C1=C[C@H](C(C)(C)C)O[C@@H]2C	.	.	.	.	13.6	.	.	.
COc1ccc(CNc2nc3ccccc3n2CCN2CCCCC2)cc1	-30.1	35.3	-2.8	-21.4	-11.0	.	.	.
COc1ccc2c(c1)CN1CN(Cc3ccc(F)cc3)S(=O)(=O)CC21 (stereo not drawn)	.	.	.	.	-12.2	.	.	.
CC(=O)Nc1ccc(S(=O)(=O)N2C3CCCC2CC(NC(=O)C2CCCCC2)C3)cc1 (stereo not drawn)	8.2	94.8*	3.7	-11.4	-35.3	14.6	4.2	-37.8
COc1cc(OC)cc(-c2cc3nc(C)c(CCC(=O)O)c(C)n3n2)c1	53.1	60.8*	54.6	53.0	77.6*	64.3*	1.6	90.4*
COc1ccc(S(=O)(=O)N2CCOCC2)cc1C(=O)N1CCCC1	-21.5	60.9*	21.5	-3.2	-7.2	20.4	9.6	-3.1
COc1cc2c(cc1NC(=O)CSc1nnc(COc3ccccc3)n1Cc1ccco1)oc1ccccc12	.	.	.	.	-35.8	.	.	.
CN1CCN(NC(=O)c2ccc(Cl)s2)CC1	9.4	51.8	14.3	-11.1	-2.3	13.6	0.0	15.1
Cc1cc(OC(C)CCN2CCC(C(O)(c3ccccc3)c3ccccc3)CC2)ccc1Br (stereo not drawn)	.	.	.	.	5.4	.	.	.
Cc1nn(CC(=O)NC(C)CCc2ccccc2)c(=O)c2nn(-c3ccccc3)c(C)c12 (stereo not drawn)	-5.9	52.3	-6.2	1.0	15.2	16.3	-2.8	-15.6
Cc1ccccc1NC(=O)Cc1c[nH]c2ccccc12	-2.3	55.2*	-11.7	-2.5	0.8	18.4	18.0	-36.6
SMILES	LRH-1 inv ag	Gli-Sufu antag	NCOA3 inh	NCOA1 inh	NCOA2 inhibitor	Gli antag conf	SufuKO cytotox	Wnt3a cs
CC(=O)N(c1ccc(Cl)cc1)c1c[nH]c2ccccc12	35.9	55.7*	8.6	12.9	-4.2	13.6	7.5	-11.3
Cc1ccc(N(C)S(=O)(=O)c2cc(-c3cnc(C4CC4)o3)ccc2C)cc1	-0.6	-5.1	-13.1	7.9	6.8	.	.	.
COc1ccccc1NS(=O)(=O)c1ccc(-c2cnc(C3CC3)o2)cc1	6.6	1.6	9.1	17.0	1.2	.	.	.
O=C(NC1CCCCN(Cc2cccc(Cl)c2)C1=O)c1ccc(COc2ccccc2)cc1 (stereo not drawn)	.	.	.	.	18.5	.	.	.
CCOC(=O)C1CCCN(S(=O)(=O)c2ccc(C)cc2)C1 (stereo not drawn)	23.7	3.9	9.0	1.8	7.5	.	.	.
O=C(c1ccccc1)c1ccc(OCCOCCN2CCN(Cc3ccccc3)CC2)cc1	28.5	68.0*	10.1	9.2	15.8	19.9	11.3	-38.2
Cc1ccc(NS(=O)(=O)c2ccc(-c3cnc(C4CC4)o3)cc2)c(C)c1	23.2	21.2	17.3	-14.2	29.1	.	.	.
COC(=O)c1ccc(OCc2cc(=O)n3ccsc3n2)cc1	19.0	79.9*	5.0	13.2	-74.0	18.1	9.5	2.1
Cc1ccc(S(=O)(=O)Nc2ccc(-n3c(C)nc4ccccc4c3=O)cc2)cc1	14.8	82.0*	3.4	-6.9	1.4	20.3	21.1	-10.0
COc1ccc(CN2CCN(C(=O)CC(C)C)CC2)c(OC)c1OC	-2.1	9.0	10.7	0.6	-6.9	.	.	.
Cc1cccc(N(C(=O)CNC(=O)c2ccco2)C(C(=O)NC2CCCCC2)c2cccnc2)c1 (stereo not drawn)	11.7	1.8	7.5	-1.1	16.6	.	.	.
CCCCOc1ccc(C(=O)C(CN2CCOCC2)c2ccccc2)cc1 (stereo not drawn)	9.9	3.5	-11.5	-12.8	28.1	.	.	.
CCCCOc1ccccc1-c1ccccc1CN1[C@@H](C(C)C)COCCS1(=O)=O	-2.2	11.9	-24.1	16.2	19.9	.	.	.
COc1ccc(NC(=S)NNc2ccc([N+](=O)[O-])cc2S(=O)(=O)Nc2ccc(C)cc2C)cc1	-13.3	-10.8	-4.8	6.8	-1.3	.	.	.
COc1ccc(Nc2ncc(C(=O)N3CCC(C(N)=O)CC3)c3ccccc23)cc1	-11.3	3.1	-3.1	-4.0	-22.6	.	.	.
COc1ccc(/C=N\NC(=O)c2c(C)nc3ccc(Br)cn23)cc1	27.7	61.1*	-8.1	2.6	15.2	50.1*	48.5*	-30.0
COc1ccc(Cn2c(C)nc3ccc([N+](=O)[O-])cc3c2=O)cc1	9.8	60.9*	-2.0	0.6	3.8	32.5	23.9	-11.5
COC(=O)CNC(=O)CNC(=O)c1nn(-c2ccc(OC)c(OC)c2)c(=O)c2ccccc12	-1.7	52.4	-9.9	9.6	-23.9	9.8	-4.3	10.5
CC(C)(C)OC(=O)NCc1ccccc1/C=C/S(=O)(=O)NCCc1ccccc1	.	.	.	.	8.7	.	.	.
